{"source": "PubChem BioAssay AID1159580", "about": "(chemical genetic matrix, 2015)", "test": "chemical genetic growth profiling, strain panel (AID 1159580);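 further: tested at 20 µM; growth read once vehicle control cultures reached saturation at 30 °C; 1 = growth at the plate median or of vehicle wells; lower values mean less growth of the strain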", "settings": "growth OD", "key": {"[1]": {"settings": "S. cerevisiae deletion strains, locus YAL013W, strain DEP1, active compounds read low"}, "[2]": {"settings": "S. cerevisiae deletion strains, locus YBR229C, strain ROT2, active compounds read low"}, "[3]": {"settings": "S. cerevisiae deletion strains, locus YCL061C, strain MRC1, active compounds read low"}, "[4]": {"settings": "S. cerevisiae deletion strains, locus YDL101C, strain DUN1, active compounds read low"}, "[5]": {"settings": "S. cerevisiae deletion strains, locus YDR150W, strain NUM1, active compounds read low"}, "[6]": {"settings": "S. cerevisiae deletion strains, locus YEL061C, strain CIN8, active compounds read low"}, "[7]": {"settings": "S. cerevisiae deletion strains, locus YGR078C, strain PAC10, active compounds read low"}, "[8]": {"settings": "S. cerevisiae deletion strains, locus YHR030C, strain SLT2, active compounds read low"}, "[9]": {"settings": "S. cerevisiae deletion strains, locus YHR087W, strain rtc3, active compounds read low"}, "[10]": {"settings": "S. cerevisiae deletion strains, locus YJR043C, strain POL32, active compounds read low"}, "[11]": {"settings": "S. cerevisiae deletion strains, locus YJR075W, strain HOC1, active compounds read low"}, "[12]": {"settings": "S. cerevisiae deletion strains, locus YKL190W, strain CNB1, active compounds read low"}, "[13]": {"settings": "S. cerevisiae deletion strains, locus YLR039C, strain RIC1, active compounds read low"}, "[14]": {"settings": "S. cerevisiae deletion strains, locus YLR058C, strain SHM2 (second series), active compounds read low"}, "[15]": {"settings": "S. cerevisiae deletion strains, locus YLR085C, strain ARP6, active compounds read low"}, "[16]": {"settings": "S. cerevisiae deletion strains, locus YLR262C, strain YPT6, active compounds read low"}, "[17]": {"settings": "S. cerevisiae deletion strains, locus YML094W, strain GIM5, active compounds read low"}, "[18]": {"settings": "S. cerevisiae deletion strains, locus YMR219W, strain ESC1, active compounds read low"}, "[19]": {"settings": "S. cerevisiae deletion strains, locus YMR263W, strain SAP30, active compounds read low"}, "[20]": {"settings": "S. cerevisiae deletion strains, locus YMR307W, strain GAS1, active compounds read low"}, "[21]": {"settings": "S. cerevisiae deletion strains, locus YNL128W, strain TEP1, active compounds read low"}, "[22]": {"settings": "S. cerevisiae deletion strains, locus YNL153C, strain GIM3, active compounds read low"}, "[23]": {"settings": "S. cerevisiae deletion strains, locus YNL298W, strain CLA4 (second series), active compounds read low"}, "[24]": {"settings": "S. cerevisiae deletion strains, locus YNL322C, strain KRE1, active compounds read low"}, "[25]": {"settings": "S. cerevisiae deletion strains, locus YNR030W, strain Alg12, active compounds read low"}, "[26]": {"settings": "S. cerevisiae deletion strains, locus YPL055C, strain LGE1, active compounds read low"}, "[27]": {"settings": "S. cerevisiae deletion strains, locus YPL241C, strain CIN2, active compounds read low"}, "[28]": {"settings": "S. cerevisiae deletion strains, locus YPR135W, strain CTF4, active compounds read low"}, "[29]": {"settings": "S. cerevisiae deletion strains, locus YOL006C, strain TOP1, active compounds read low"}}, "note": "Hit rate of the full screen: of about 5,500 compounds, about 2,000 (36%) were called active. About 18% were inconclusive and are not listed. Some of the results follow. Values without a mark were called inactive. No stated cut-off is given here; in the data, active means normalized growth mostly below about 0.91 (no sharp cut-off); inconclusive means no clear call, values can overlap the other calls; inactive means mostly above about 0.92."}
{"smiles": "O=C(O)c1cccc([N+](=O)[O-])c1C(=O)Nc1ccc(F)cc1", "values": [{"measurement": "normalized growth", "setting": "[1]", "result": 1.01}, {"measurement": "normalized growth", "setting": "[2]", "result": 0.996}, {"measurement": "normalized growth", "setting": "[3]", "result": 1.01}, {"measurement": "normalized growth", "setting": "[4]", "result": 1.01}, {"measurement": "normalized growth", "setting": "[5]", "result": 1.03}, {"measurement": "normalized growth", "setting": "[6]", "result": 0.98}, {"measurement": "normalized growth", "setting": "[7]", "result": 1.01}, {"measurement": "normalized growth", "setting": "[8]", "result": 1.1}, {"measurement": "normalized growth", "setting": "[9]", "result": 0.965}, {"measurement": "normalized growth", "setting": "[10]", "result": 1}, {"measurement": "normalized growth", "setting": "[11]", "result": 1.01}, {"measurement": "normalized growth", "setting": "[12]", "result": 0.986}, {"measurement": "normalized growth", "setting": "[13]", "result": "1.22 [resistant] (active)"}, {"measurement": "normalized growth", "setting": "[14]", "result": 0.991}, {"measurement": "normalized growth", "setting": "[15]", "result": 1}, {"measurement": "normalized growth", "setting": "[16]", "result": "1.19 [resistant] (active)"}, {"measurement": "normalized growth", "setting": "[17]", "result": 1.01}, {"measurement": "normalized growth", "setting": "[18]", "result": 0.998}, {"measurement": "normalized growth", "setting": "[19]", "result": 0.996}, {"measurement": "normalized growth", "setting": "[20]", "result": 0.932}, {"measurement": "normalized growth", "setting": "[21]", "result": 0.984}, {"measurement": "normalized growth", "setting": "[22]", "result": 1.01}, {"measurement": "normalized growth", "setting": "[23]", "result": 0.97}, {"measurement": "normalized growth", "setting": "[24]", "result": 1.02}, {"measurement": "normalized growth", "setting": "[25]", "result": 0.996}, {"measurement": "normalized growth", "setting": "[26]", "result": 0.979}, {"measurement": "normalized growth", "setting": "[27]", "result": 1.04}, {"measurement": "normalized growth", "setting": "[28]", "result": 1.04}]}
{"smiles": "COC(=O)c1cccc([N+](=O)[O-])c1-c1c(C(=O)OC)cccc1[N+](=O)[O-]", "values": [{"measurement": "normalized growth", "setting": "[1]", "result": 0.995}, {"measurement": "normalized growth", "setting": "[2]", "result": 1.01}, {"measurement": "normalized growth", "setting": "[3]", "result": 1.03}, {"measurement": "normalized growth", "setting": "[4]", "result": 1.03}, {"measurement": "normalized growth", "setting": "[5]", "result": 1.02}, {"measurement": "normalized growth", "setting": "[6]", "result": 0.983}, {"measurement": "normalized growth", "setting": "[7]", "result": 1.03}, {"measurement": "normalized growth", "setting": "[8]", "result": 1.06}, {"measurement": "normalized growth", "setting": "[9]", "result": 0.997}, {"measurement": "normalized growth", "setting": "[10]", "result": 1.01}, {"measurement": "normalized growth", "setting": "[11]", "result": 0.981}, {"measurement": "normalized growth", "setting": "[13]", "result": 0.994}, {"measurement": "normalized growth", "setting": "[14]", "result": 0.999}, {"measurement": "normalized growth", "setting": "[15]", "result": 1.03}, {"measurement": "normalized growth", "setting": "[16]", "result": 0.97}, {"measurement": "normalized growth", "setting": "[17]", "result": 0.988}, {"measurement": "normalized growth", "setting": "[18]", "result": 0.99}, {"measurement": "normalized growth", "setting": "[19]", "result": 1.03}, {"measurement": "normalized growth", "setting": "[20]", "result": 0.971}, {"measurement": "normalized growth", "setting": "[21]", "result": 0.999}, {"measurement": "normalized growth", "setting": "[22]", "result": 1.03}, {"measurement": "normalized growth", "setting": "[23]", "result": 1.02}, {"measurement": "normalized growth", "setting": "[24]", "result": 1}, {"measurement": "normalized growth", "setting": "[25]", "result": 1.03}, {"measurement": "normalized growth", "setting": "[29]", "result": 1.08}, {"measurement": "normalized growth", "setting": "[26]", "result": 0.974}, {"measurement": "normalized growth", "setting": "[27]", "result": 1}, {"measurement": "normalized growth", "setting": "[28]", "result": 1.06}, {"measurement": "normalized growth", "setting": "S. cerevisiae strains, strain wild type, active compounds read low", "result": 1.02}]}
{"smiles": "Cc1cccc(NC(=O)c2ccccc2)c1", "values": [{"measurement": "normalized growth", "setting": "[1]", "result": 0.961}, {"measurement": "normalized growth", "setting": "[2]", "result": 0.958}, {"measurement": "normalized growth", "setting": "[4]", "result": 0.991}, {"measurement": "normalized growth", "setting": "[5]", "result": 0.974}, {"measurement": "normalized growth", "setting": "[6]", "result": 0.945}, {"measurement": "normalized growth", "setting": "[7]", "result": 0.951}, {"measurement": "normalized growth", "setting": "S. cerevisiae deletion strains, locus YGR229C, strain SMI1, active compounds read low", "result": 0.977}, {"measurement": "normalized growth", "setting": "[8]", "result": 0.827}, {"measurement": "normalized growth", "setting": "[9]", "result": 0.937}, {"measurement": "normalized growth", "setting": "S. cerevisiae deletion strains, locus YJL187C, strain SWE1, active compounds read low", "result": 0.946}, {"measurement": "normalized growth", "setting": "[10]", "result": 0.952}, {"measurement": "normalized growth", "setting": "[11]", "result": 0.913}, {"measurement": "normalized growth", "setting": "[12]", "result": 0.988}, {"measurement": "normalized growth", "setting": "[13]", "result": 0.809}, {"measurement": "normalized growth", "setting": "[14]", "result": 0.981}, {"measurement": "normalized growth", "setting": "[15]", "result": 0.897}, {"measurement": "normalized growth", "setting": "[16]", "result": 0.854}, {"measurement": "normalized growth", "setting": "[17]", "result": 0.924}, {"measurement": "normalized growth", "setting": "[18]", "result": 0.967}, {"measurement": "normalized growth", "setting": "[19]", "result": 0.973}, {"measurement": "normalized growth", "setting": "[21]", "result": 0.992}, {"measurement": "normalized growth", "setting": "[22]", "result": 0.973}, {"measurement": "normalized growth", "setting": "[23]", "result": 0.887}, {"measurement": "normalized growth", "setting": "[24]", "result": 0.98}, {"measurement": "normalized growth", "setting": "[25]", "result": 0.951}, {"measurement": "normalized growth", "setting": "[26]", "result": 0.971}, {"measurement": "normalized growth", "setting": "[27]", "result": 0.91}, {"measurement": "normalized growth", "setting": "[28]", "result": 0.798}]}
{"smiles": "O=C(Nc1cc(-c2ccccc2)[nH]n1)c1ccccc1", "values": [{"measurement": "normalized growth", "setting": "[1]", "result": 0.938}, {"measurement": "normalized growth", "setting": "[2]", "result": 0.947}, {"measurement": "normalized growth", "setting": "[4]", "result": 0.935}, {"measurement": "normalized growth", "setting": "S. cerevisiae deletion strains, locus YDL134C, strain PPH21, active compounds read low", "result": 0.923}, {"measurement": "normalized growth", "setting": "[5]", "result": 1.03}, {"measurement": "normalized growth", "setting": "[6]", "result": "0.867 (active)"}, {"measurement": "normalized growth", "setting": "[7]", "result": 0.936}, {"measurement": "normalized growth", "setting": "[8]", "result": "0.619 (active)"}, {"measurement": "normalized growth", "setting": "[9]", "result": 0.913}, {"measurement": "normalized growth", "setting": "[10]", "result": "0.919 (active)"}, {"measurement": "normalized growth", "setting": "[11]", "result": 0.902}, {"measurement": "normalized growth", "setting": "[12]", "result": "0.89 (active)"}, {"measurement": "normalized growth", "setting": "[13]", "result": "0.719 (active)"}, {"measurement": "normalized growth", "setting": "[14]", "result": 0.982}, {"measurement": "normalized growth", "setting": "[15]", "result": "0.634 (active)"}, {"measurement": "normalized growth", "setting": "[16]", "result": "0.79 (active)"}, {"measurement": "normalized growth", "setting": "[17]", "result": 0.888}, {"measurement": "normalized growth", "setting": "[18]", "result": 0.968}, {"measurement": "normalized growth", "setting": "[20]", "result": "0.492 (active)"}, {"measurement": "normalized growth", "setting": "[21]", "result": 0.973}, {"measurement": "normalized growth", "setting": "[22]", "result": 0.946}, {"measurement": "normalized growth", "setting": "[23]", "result": 0.844}, {"measurement": "normalized growth", "setting": "[24]", "result": 0.988}, {"measurement": "normalized growth", "setting": "[25]", "result": "0.867 (active)"}, {"measurement": "normalized growth", "setting": "[29]", "result": "0.63 (active)"}, {"measurement": "normalized growth", "setting": "[26]", "result": 0.907}, {"measurement": "normalized growth", "setting": "[27]", "result": 0.865}, {"measurement": "normalized growth", "setting": "[28]", "result": "0.488 (active)"}]}
